{"source": "ChEMBL document CHEMBL4513147", "about": "“CO-ADD screening of Armstrong State University (GA, USA) compounds”", "note": "Potency and affinity values are given separately.", "data": [{"test_system": "Cryptococcus neoformans", "conditions": "Concentration 32 ug.mL-1; ASSAY_TEST Inhibition of Fungal Growth; detection method Resazurin; Absorption (OD600-OD570); plate type 384well; NBS; CORNING #3640", "units": {"Inhibition": "%"}, "values": [{"smiles": "COc1ccc2c(c1)CCC(=Cc1cncc(Br)c1)C2=O", "Inhibition": -1.36}, {"smiles": "COc1cccc2c1CCC(=Cc1ccoc1)C2=O", "Inhibition": -46.61}, {"smiles": "COc1cccc2c1CCC(=Cc1cccc(C=C3CCc4c(OC)cccc4C3=O)c1)C2=O", "Inhibition": -91.11}, {"smiles": "COc1ccc2c(c1)CCC(=Cc1cccnc1Br)C2=O", "Inhibition": -19.45}, {"smiles": "Cc1ccc(C=C2CN(C(=O)OC(C)(C)C)C/C(=C\\c3ccc(C)cc3C)C2=O)c(C)c1", "Inhibition": -52.76}, {"smiles": "COc1ccc2c(c1)C(=O)C(=Cc1cccc(C=C3CCc4ccc(OC)cc4C3=O)c1)CC2", "Inhibition": -34.17}, {"smiles": "CC(C)(C)OC(=O)N1CC(=Cc2ccco2)C(=O)/C(=C/c2ccco2)C1", "Inhibition": -64.29}, {"smiles": "COc1cc2c(cc1OC)C(=O)C(=Cc1ccoc1)CC2", "Inhibition": -157.54}, {"smiles": "COc1ccc2c(c1)C(=O)C(=Cc1ccoc1)CC2", "Inhibition": -57.68}, {"smiles": "COc1ccc2c(c1)CCC(=Cc1ccc(OC)nc1)C2=O", "Inhibition": -60.31}, {"smiles": "COc1ccc2c(c1)CCC(=Cc1ccoc1)C2=O", "Inhibition": -36.87}, {"smiles": "COc1ccc(/C=C/C(=O)c2ccc(OCc3ccc(Br)cc3)cc2)cc1OC", "Inhibition": -82.08}, {"smiles": "COc1ccc2c(c1)C(=O)C(=Cc1cnccc1OC)CC2", "Inhibition": -28.9}, {"smiles": "COc1ccc2c(c1)CCC(=Cc1cnccc1OC)C2=O", "Inhibition": -48.3}, {"smiles": "COc1cccc2c1CCC(=Cc1ccco1)C2=O", "Inhibition": 7.54}, {"smiles": "COc1ccc2c(c1)C(=O)C(=Cc1ccccn1)CC2", "Inhibition": -7.78}, {"smiles": "COc1ccc2c(c1)C(=O)C(=Cc1cccnc1Br)CC2", "Inhibition": -14.82}, {"smiles": "COc1ccc2c(c1)C(=O)C(=Cc1ccco1)CC2", "Inhibition": -54.58}, {"smiles": "COc1ccc2c(c1)C(O)C(=Cc1cccnc1Cl)CC2", "note": "(stereo unspecified)", "Inhibition": -69.16}, {"smiles": "COc1ccc2c(c1)CCC(=Cc1ccco1)C2=O", "Inhibition": -43.38}, {"smiles": "COc1ccc2c(c1)CCC(=Cc1cccnc1)C2=O", "Inhibition": -44.32}, {"smiles": "COc1cc2c(cc1OC)C(=O)C(=Cc1ccco1)CC2", "Inhibition": -192.19}, {"smiles": "COc1ccc2c(c1)C(=O)C(=Cc1cccnc1OC)CC2", "Inhibition": -33.37}, {"smiles": "COc1ccc2c(c1)C(=O)C(=Cc1cncc(Br)c1)CC2", "Inhibition": -18.22}, {"smiles": "COc1ccc2c(c1)CCC(=Cc1ccccn1)C2=O", "Inhibition": -41.47}, {"smiles": "COc1ccc2c(c1)CCC(=Cc1cccnc1Cl)C2=O", "Inhibition": -15.01}, {"smiles": "COc1ccc2c(c1)C(=O)C(=Cc1cccnc1)CC2", "Inhibition": 20.35}, {"smiles": "COc1ccc2c(c1)CCC(=Cc1ccncc1)C2=O", "Inhibition": -80.91}, {"smiles": "COc1ccc2c(c1)C(=O)C(=Cc1cccnc1Cl)CC2", "Inhibition": -40.92}, {"smiles": "COc1ccc2c(c1)C(=O)C(=Cc1cccnc1Cl)CC2.Cl", "Inhibition": -54.29}, {"smiles": "CC(C)(C)OC(=O)N1CC(=Cc2ccoc2)C(=O)/C(=C/c2ccoc2)C1", "Inhibition": -84.77}]}]}
